Molecules are shown by their SMILES. About 3,700 (1%) of roughly 360,000 compounds were called active. Inconclusive results (about 2%) are left out.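 The calls were made as follows: active = normalized GFP-positive differentiation at or above the plate's own cutoff, the solvent-only control mean plus 3 SD; inconclusive = no clear call, values can overlap the other calls; inactive = the rest.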 Many of the other results were omitted from the sample, so actives are more common in it than they were.

The text below walks through data of PubChem BioAssay AID624256 (NMMLSC, 2012).

This test in a line: HoxA9-arrested leukemia cell differentiation promoters – flow cytometry, MLPCN library, primary screen (AID 624256).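 As to GFP+ MAC1+ double positive: cells exposed to compound for four days before flow analysis.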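 As to normalized GFP-positive differentiation: cells exposed to compound for four days before flow analysis; 0% = DMSO wells and 100% = fulvestrant positive control at 5 µM.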 The settings on record: ER-HoxA9 myeloid progenitors, lysozyme-GFP differentiation, at 10 µM; GFP+ MAC1+ double positive: measured here: differentiation confirmed by MAC1 staining, stronger effect = higher value; normalized GFP-positive differentiation: stronger effect = higher value. (A flow cytometer gives signals particle by particle.)
On to `Cc1ccc(S(=O)(=O)N2CC3C(=O)C[C@@H](c4ccccc4Cl)N(S(=O)(=O)c4ccc(C)cc4)C3CC2c2ccccc2)cc1` (stereo not given in full), for which the GFP+ MAC1+ double positive worked out at 1.9% and the outcome was inactive.
The matching figures for `CCCCNC(=O)C[C@@H]1C[C@@]2(C(=O)OCC)CCC=C2N(Cc2cccc3ccccc23)C1=O`: 0.6% and “inactive”.
Turning to `Cc1ccc(S(=O)(=O)C(C#N)c2nc3ccccc3nc2N2CCCC2)cc1C` (stereo not given), the GFP+ MAC1+ double positive is 1.7% and the normalized GFP-positive differentiation is 59% (active).
As for `O=C(NCc1ccc(F)cc1)c1cc(C2CCCCN2C(=O)C2CCCCC2)on1` (stereo not given), the GFP+ MAC1+ double positive came out at 1.3% and the result was inactive.
As for `c1ccc2c(c1)CSc1sccc1C2=C1CCNCC1`, the GFP+ MAC1+ double positive was 4.3% and the normalized GFP-positive differentiation is 87.9% (active).
For the compound `CCCc1c(-c2ccccc2F)ncn1Cc1ccccc1OC`, the GFP+ MAC1+ double positive worked out at 1.4% and the compound was called inactive.
The matching figures for `CC(C)c1cc(Cn2c3ccccc3c(=O)n2C(C)Cn2cc(C3CC3)nn2)on1` (stereo not given): 2.6% and “inactive”.
The matching figures for `CCOC(=O)C1C(C)C(C(C)(C)C)N(S(=O)(=O)c2ccc(C)cc2)C1c1ccccc1` (stereo not given): 2.4% and “inactive”.
The matching figures for `CCOC(=O)C1CCCN(C(=O)c2cccc3ccccc23)CC1` (stereo not given): 1.7% and “inactive”.
With `CC1(C(=O)O)CCCN(C(=O)/C=C/c2ccccc2)C1` (stereo not given), the GFP+ MAC1+ double positive was found to be 2.1% and the outcome was inactive.
As for `O[C@H]1C[C@H](c2ccc(Cl)cc2)N(Cc2cccs2)C[C@@H]1n1cc(C2CC2)nn1`, the GFP+ MAC1+ double positive was found to be 3.6% and the normalized GFP-positive differentiation is 19.2% (active).
Take `Cc1ccc(NC(=O)C(C)OC(=O)C2CC3CCCC(C2)C3=O)cc1S(=O)(=O)N1CCOCC1` (stereo not given): the GFP+ MAC1+ double positive was found to be 0.8% and the call was inactive.
The matching figures for `CC1(C(=O)NS(=O)(=O)Cc2cccc(Cl)c2)CCN1C(=O)Cc1ccc(Cl)cc1Cl` (stereo not given): 0.5% and “inactive”.
Take `O=C1C=CN2CCCC2CC1` (stereo not given): the GFP+ MAC1+ double positive amounted to 1.2% and the normalized GFP-positive differentiation is 7.96% (active).
In the case of `CCOC(=O)[C@]12CCC=C1N(Cc1ccco1)C(=O)[C@H](CC(=O)NCc1cccc(C(F)(F)F)c1)C2`, the GFP+ MAC1+ double positive is 1.6% and the result was inactive.
`CCC1CCCCN1C(=O)CSc1nc(C)cc(C)n1` (stereo not given): the GFP+ MAC1+ double positive amounted to 1.8% and the call was inactive.
The matching figures for `CC(C)C1C(=O)N(Cc2cn(CCC3OCCO3)nn2)CCS(=O)(=O)N1Cc1ccc(-c2ccccc2C(F)(F)F)cc1` (stereo not given): 1.5% and “inactive”.
Turning to `Nc1nc2c(Br)ccc(Br)c2cc1C(=O)NCCc1ccccc1`, the GFP+ MAC1+ double positive came out at 0.7% and the compound was called inactive.
For the compound `COc1cccc(/C=C2\SC(=S)N(CCCC(=O)N3CCOCC3)C2=O)c1`, the GFP+ MAC1+ double positive turned out to be 2.7% and the normalized GFP-positive differentiation is 19% (active).
As for `COc1cc(/C=C2/C(=O)NN(c3ccc(F)cc3)C2=O)cc([N+](=O)[O-])c1O`, the GFP+ MAC1+ double positive was determined as 0.5% and the compound was classed as inactive.
Take `CC1(C(=O)NS(=O)(=O)c2cccc(F)c2)CCN1C(=O)Cc1ccc(Cl)cc1Cl` (stereo not given): the GFP+ MAC1+ double positive was determined as 0.9% and the result was inactive.
For the compound `Cc1ccc(-n2c(SCC(=O)Nc3ncc(Cl)cc3Cl)nc3ccccc32)cc1`, the GFP+ MAC1+ double positive was determined as 11.5% and the normalized GFP-positive differentiation was 162% (active).
Take `Cc1ccc(C)c(S(=O)(=O)N2CCN(C(=O)Nc3ccccc3)CC2)c1`: the GFP+ MAC1+ double positive is 0.3% and the result was inactive.
For the compound `CCOC(=O)CC(=O)CSc1nc(-c2ccccc2)cc(-c2ccc(Cl)cc2)c1C#N`, the GFP+ MAC1+ double positive came to 26.9% and the normalized GFP-positive differentiation is 14.9% (active).
As for `CN(C)CCCOc1ccc(-c2ccc3nccn3c2)cn1`, the GFP+ MAC1+ double positive stood at 0.4% and the compound was called inactive.
With `COC(=O)Cc1ccc(NC(=S)NCc2ccco2)cc1`, the GFP+ MAC1+ double positive was found to be 0.6% and the outcome was inactive.
`CCCNC(=O)C[C@@H]1CC[C@@H]2[C@H](COC[C@H](O)CN2C(=O)c2cc(Cl)cc(Cl)c2)O1`: the GFP+ MAC1+ double positive stood at 0.9% and the compound was called inactive.
`CN(C)c1cccc(NC(=O)c2ccc(-c3ccc(F)c(F)c3)c3ccoc23)c1`: the GFP+ MAC1+ double positive amounted to 1.3% and the call was inactive.
`COc1ccc2nc(-c3ccccn3)ccc2c1`: the GFP+ MAC1+ double positive turned out to be 0.3% and the compound was called inactive.
The matching figures for `O=c1[nH][nH]c2c1[C@H](c1ccc(Cl)cc1)O[C@H](CCc1ccccc1)C2`: 0.6% and “inactive”.
For `CC(C)C1Cc2[nH][nH]c(=O)c2C(c2ccc(Cl)cc2)O1` (stereo not given), the GFP+ MAC1+ double positive amounted to 1.1% and the result was inactive.
Take `CCOC(=O)N1CCN(C(=O)c2cc3c(-c4ccc(Cl)cc4)nn(C)c3s2)CC1`: the GFP+ MAC1+ double positive worked out at 33.3% and the normalized GFP-positive differentiation is 83.1% (active).
`S=c1[nH]nc(-c2cccs2)n1/N=C/c1cn(-c2ccccc2)nc1-c1ccc(Cl)cc1`: the GFP+ MAC1+ double positive was 0.1% and the compound was called inactive.
As for `Oc1ccccc1C1=NN(c2ccccc2)C(c2ccccc2)C1` (stereo not given), the GFP+ MAC1+ double positive was 0.2% and the compound was called inactive.
The matching figures for `CC1(C)OC(=O)C2=C(C[C@@H](C3CCCC3)O[C@@H]2c2ccc(Cl)cc2)O1`: 1.8% and “inactive”.
The matching figures for `C[C@@H]1CN([C@@H](C)CO)C(=O)c2cc(NC(=O)C3CC3)ccc2O[C@H]1CN(C)C`: 1.9% and “inactive”.
On to `CN(C)C(CNC(=O)c1cccc(S(=O)(=O)N2CCc3ccccc3C2)c1)c1ccccc1` (stereo not given), for which the GFP+ MAC1+ double positive came out at 0.7% and the compound was called inactive.
With `COC(=O)[C@]12CCCCC=C1N(Cc1ccccc1)C(=O)[C@H](CC(=O)NCc1ccc(C)o1)C2`, the GFP+ MAC1+ double positive is 1.2% and the outcome was inactive.
`COc1cccc(CN(C)C(=O)CC[C@H]2O[C@@H](n3cnc4c(NC(=O)c5ccccc5)ncnc43)[C@H](O)[C@@H]2O)c1`: the GFP+ MAC1+ double positive was 0.5% and the compound was classed as inactive.
The matching figures for `NCCCCC(C(=O)O)N(C(=O)OCc1ccccc1)C(=O)OCc1ccccc1` (stereo not given): 0.9% and “inactive”.
